Assay results reported in article PMC5540273 (PLoS ONE, 2017).

Key:
[1] = tested on: AAK1; conditions: concentration: 1 μM, replicates: in singlicate; n = 1
[2] = tested on: ABL1-nonphosphorylated; conditions: concentration: 1 μM, replicates: in singlicate; n = 1
[3] = tested on: ABL1-phosphorylated; conditions: concentration: 1 μM, replicates: in singlicate; n = 1
[4] = tested on: ABL2; conditions: concentration: 1 μM, replicates: in singlicate; n = 1
[5] = tested on: ACVR1B; conditions: concentration: 1 μM, replicates: in singlicate; n = 1
[6] = tested on: ACVR1; conditions: concentration: 1 μM, replicates: in singlicate; n = 1
[7] = tested on: ACVR2A; conditions: concentration: 1 μM, replicates: in singlicate; n = 1
[8] = tested on: ACVR2B; conditions: concentration: 1 μM, replicates: in singlicate; n = 1
[9] = tested on: ACVRL1; conditions: concentration: 1 μM, replicates: in singlicate; n = 1
[10] = tested on: T1, ADCK3; conditions: concentration: 1 μM, replicates: in singlicate; n = 1
T1 construct: gene CABC1

[11] = tested on: ADCK4; conditions: concentration: 1 μM, replicates: in singlicate; n = 1
[12] = tested on: AKT1; conditions: concentration: 1 μM, replicates: in singlicate; n = 1
[13] = tested on: AKT2; conditions: concentration: 1 μM, replicates: in singlicate; n = 1
[14] = tested on: AKT3; conditions: concentration: 1 μM, replicates: in singlicate; n = 1
[15] = tested on: ALK; conditions: concentration: 1 μM, replicates: in singlicate; n = 1
[16] = tested on: T2, AMPK-alpha1; conditions: concentration: 1 μM, replicates: in singlicate; n = 1
T2 construct: gene PRKAA1

[17] = tested on: ZAK
[18] = tested on: T3, p38-alpha
T3 construct: gene MAPK14
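Wherever %Inh is given: KINOMEscan kinase panel screen.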
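Wherever Kd is given: kd values determined as follow-up on hits from a single-replicate KINOMEscan panel screen.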

Compound	%Inh [1] [%]	%Inh [2] [%]	%Inh [3] [%]	%Inh [4] [%]	%Inh [5] [%]	%Inh [6] [%]	%Inh [7] [%]	%Inh [8] [%]	%Inh [9] [%]	%Inh [10] [%]	%Inh [11] [%]	%Inh [12] [%]	%Inh [13] [%]	%Inh [14] [%]	%Inh [15] [%]	%Inh [16] [%]	Kd [17] [nM]	Kd [18] [nM]
O=c1cc(N2CCOCC2)nc2n(Cc3cccc4ccccc34)ccn12 [GSK2333389]	0	0	0	17	0	0	9	0	0	6	0	0	20	0	2	0		
O=C1Cc2cc(Nc3nc(NCc4cccc(S(=O)(=O)C(F)(F)F)c4)ncc3C(F)(F)F)ccc2N1	8	0	0	0	0	3	0	0	0	0	2	0	1	0	0	2		
NS(=O)(=O)CCc1cccc(Nc2nccc(-c3c(-c4cccc(NC(=O)c5c(F)cccc5F)c4)nn4ccccc34)n2)c1 [GSK336735]	0	95.3	16	78	7	0	0	37	0	9	42	0	16	0	24	20		
O=C(NCCNc1ccnc(Nc2ccc(F)cc2)n1)c1cc2ccccc2s1 [GSK1379874]	0	0	0	7	0	9	0	0	0	0	27	0	0	0	5	0	> 10000	
Cc1nnc(-c2ccc(C)c(-c3ccc(C(=O)Nc4ccc(NS(C)(=O)=O)cc4)cc3)c2)o1 [GW702865]	0	0	0	0	0	0	0	0	0	20	14	0	12	0	6	17		140
Cc1cn2c(=O)cc(N3CCOCC3)nc2n1Cc1cccc(Cl)c1Cl [GSK2334006]	14	73	63	41	9	18	8	23	0	7	17	0	26	26	6	29		
COc1cc(Nc2nccc(N3CCC(NC(=O)c4cccc(NC(C)=O)c4)C3)n2)cc(OC)c1OC (stereo not drawn) [GSK1379754]	76	0	0	13	0	63	17	18	0	10	36	0	0	0	29	8		
O=C(Nc1cccc(-c2nn3ncccc3c2-c2ccnc(Nc3cccc(C(F)(F)F)c3)n2)c1)c1c(F)cccc1F [GSK299495]	2	18	9	35	0	9	0	0	0	1	28	0	1	0	22	0		
CC(C)Oc1ccc2c(-c3ccnc(Nc4ccc(N5CCN(C)CC5)cc4)n3)cnn2n1 [GW696155]	90	39	53	14	0	69	0	0	0	20	83	0	0	0	42	41		
CCc1nc(-c2cccc(C)c2)c(-c2ccnc(NCc3ccccc3)c2)s1	10	35	7	21	0	0	11	0	0	15	0	4	22	0	0	3		150
Cc1nnc(-c2ccc3occ(-c4ccc(C(C)O)cc4)c3c2)o1 (stereo not drawn)	23	64	36	8	14	15	9	27	8	0	0	17	0	4	0	0		
N#Cc1c(N2CCOCC2)sc(-c2ccn[nH]2)c1-c1ccc(Cl)cc1	70	42	0	9	15	0	0	0	0	12	0	0	0	0	0	9		
